This is an account of results in PubChem BioAssay AID1210 (NMMLSC, 2008).

SMILES strings stand for the structures.

In general, inhibition refers to the drop in the measured response relative to a control, in per cent.

In the assay the target is Estrogen receptor beta (Homo sapiens) (UniProt Q92731). Briefly: ERbeta ligand binders by competition, primary screen, cell-based, Cos7 ERbeta-GFP, flow cytometry (AID 1210).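 Also: 0% = DMSO vehicle wells and 100% = complete loss of labeled estradiol signal.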 The following applies: fluorescent estrogen binding, ligand binding inhibition, at 0.1 µM, stronger effect = higher value.
Estrogen receptor beta (Homo sapiens), sequence (Q92731 whole entry, looked up): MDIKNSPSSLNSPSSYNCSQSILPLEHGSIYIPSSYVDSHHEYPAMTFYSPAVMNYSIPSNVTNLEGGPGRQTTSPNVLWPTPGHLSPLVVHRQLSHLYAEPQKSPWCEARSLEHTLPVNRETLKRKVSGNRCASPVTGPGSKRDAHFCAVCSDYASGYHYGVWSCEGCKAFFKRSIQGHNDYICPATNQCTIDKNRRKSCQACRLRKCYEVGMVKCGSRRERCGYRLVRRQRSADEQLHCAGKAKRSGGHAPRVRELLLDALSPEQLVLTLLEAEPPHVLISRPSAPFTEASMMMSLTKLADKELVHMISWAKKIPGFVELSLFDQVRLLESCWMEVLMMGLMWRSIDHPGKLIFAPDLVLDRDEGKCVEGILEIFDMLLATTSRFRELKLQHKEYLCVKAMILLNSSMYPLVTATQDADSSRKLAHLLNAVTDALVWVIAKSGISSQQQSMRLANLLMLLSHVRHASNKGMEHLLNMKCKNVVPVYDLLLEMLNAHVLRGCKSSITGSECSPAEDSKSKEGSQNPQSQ
As for `Cc1cc(=O)oc2c(CN3CCC(C)CC3)c(O)c(Cl)cc12`, the inhibition worked out at 11%.

With `CC(C)C1Nc2ccc(S(N)(=O)=O)cc2C2C=CCC21` (centres undefined), the inhibition turned out to be 20%.

The compound `Cc1ccc2occ(C3NC(C(=O)O)CS3)c(=O)c2c1` (centres undefined) displayed an inhibition of 27%.

With `O=C(Cc1cn2ccsc2n1)OCc1nc2ccccc2s1`, the inhibition amounted to 24%.

The compound `O=C1/C(=C\c2ccco2)SC(=S)N1c1ccc(O)cc1` registered an inhibition of 27%.

Compound `COc1cc(C=C(c2nc3ccccc3s2)c2nc3ccccc3s2)ccc1O` yielded an inhibition of 57%.

Compound `COc1ccccc1N1CCN(C(=O)c2cc3c(s2)CCC3)CC1` displayed an inhibition of 4%.

In turn, `CC(=O)c1ccc2c(c1)C1C=CCC1C(C(=O)O)N2` (centres undefined) displayed an inhibition of 6%.

`Oc1c(C=Nc2cccc3cccnc23)sc2ccccc12` displayed an inhibition of 30%.

Turning to `Cc1ccc2[nH]c(=O)c(C3C(C#N)=C(N)Oc4c3ccc3cccnc43)cc2c1` (centres undefined), the inhibition came out at 24%.

As for `CCOC(=O)C1=c2/c(=C/c3ccccc3OC)c(N)c(C#N)n2C(=O)C(c2ccccc2OC)S1` (centres undefined), the inhibition worked out at 46%.

The compound `COc1cc(C2Nc3c(F)cccc3C3C=CCC32)cc(Br)c1OC` (centres undefined) returned an inhibition of 25%.

The compound `O=c1cc(-c2ccccc2Cl)oc2c(Br)ccc(O)c12` came in with an inhibition of 19%.

`CC1CC(C(F)(F)C(F)(F)F)n2nc(C(=O)O)cc2N1` (centres undefined) displayed an inhibition of 27%.

For the compound `O=C(NCc1ccco1)c1cc2c(s1)CSC2`, the inhibition was determined as 12%.

For the compound `O=C(NCc1ccco1)c1cc2ccc(O)cc2oc1=O`, the inhibition amounted to 38%.

Compound `COc1ccc(C2CC(c3ccccc3)=NN2c2ccc(N)cc2)cc1` (centres undefined) gave an inhibition of 23%.

The compound `Fc1ccc2c(c1)[C@H]1OCC[C@H]1[C@@H](c1ccco1)N2` gave an inhibition of 1%.

For `CC(Oc1ccc(Cl)cc1Cl)C(=O)Nc1ccc2oc(-c3ccncc3)nc2c1` (centres undefined), the inhibition amounted to 27%.

`CCOC(=O)CN1C(c2ccc(O)cc2)Nc2ccc(Br)cc2C1c1ccccc1` (centres undefined) showed an inhibition of 23%.

Consider `C/C(N)=C(/C#N)C(=O)CSc1nnc(COc2ccccc2Cl)o1`, for which the inhibition was determined as 44%.

For the compound `CCCN(CCC)S(=O)(=O)c1ccc(NC(=O)Cc2cccs2)cc1`, the inhibition turned out to be 20%.

As to `O=C(COC(=O)CCOc1ccccc1)NCc1ccco1`, the inhibition is 37%.

On to `CC(=O)c1sc2nc(SCC(=O)N3CCCCC3)[nH]c(=O)c2c1C`, for which the inhibition came to 12%.

Compound `COC(=O)c1ccc(C2Nc3ccc(/C(C)=N/NC(=O)C(OC)c4ccccc4)cc3C3C=CCC32)cc1` (centres undefined) returned an inhibition of 40%.

Consider `COc1ccc(C(=O)N/N=C(\C)c2ccc3c(c2)C2C=CCC2C(c2ccccc2)N3)cc1` (centres undefined), for which the inhibition was 66%.

Regarding `Cc1c(Cl)cccc1NS(=O)(=O)c1ccc2c(c1)C1C=CCC1C(c1ccc(C(=O)O)cc1)N2` (centres undefined), the inhibition amounted to 12%.

In turn, `O=S(=O)(Nc1ncnc2sc3c(c12)CCC3)c1ccc2ccccc2c1` showed an inhibition of 31%.

Take `COc1cccc(-c2nnc(NC(=O)Cc3cccs3)s2)c1`: the inhibition is 47%.

Take `COc1cc(C2C(C#N)=C(N)Oc3cc(C)oc(=O)c32)cc2c1OCO2` (centres undefined): the inhibition was determined as 46%.

With `O=c1[nH]c(N/N=C/c2ccc(O)cc2)nc2ccccc12`, the inhibition turned out to be 13%.

With `CCOC(=O)C1CCCN(C(=O)c2ccc(CS(=O)(=O)c3ccc(C)cc3)o2)C1` (centres undefined), the inhibition stood at 21%.

As for `COc1ccccc1-c1nnc2sc(-c3cnccn3)nn12`, the inhibition worked out at 17%.

The compound `Cn1c(-c2ccc3nc(N)sc3c2)nc2cc(N)ccc21` registered an inhibition of 17%.

For the compound `COc1ccc(CNC(=O)c2cc(-c3cccs3)on2)cc1`, the inhibition came out at 23%.

Turning to `O=c1cc(CSc2nnc(-c3cccs3)n2Cc2ccccc2)nc2sc3ccccc3n12`, the inhibition was determined as 26%.

Regarding `COc1cc(C(Nc2ccccn2)c2ccc3ccc(C)nc3c2O)cc(OC)c1O` (centres undefined), the inhibition is 20%.

Regarding `O=C(Nc1cccc(-c2cn3cccnc3n2)c1)c1ccc2c(c1)OCO2`, the inhibition turned out to be 48%.

In turn, `O=C(Nc1ccc(N2CCCC2)cc1)C(c1ccccc1)c1ccccc1` gave an inhibition of 19%.
